The values that follow come from PubChem BioAssay AID1345085 (National Center for Advancing Translational Sciences (NCATS), 2018).

Inconclusive results are not listed. Active and inactive are the calls of the source. Calls come from the whole dose curve; as a rule, active = well fitted cell-killing curve with a large enough effect; inconclusive = small, poorly fitted or top-dose-only effect, or effect the other way; inactive = no such curve, though single readings can be large or run the other way.
% is set by controls: 0 for no effect and ±100 for the full control effect; potency is the fitted concentration of half-maximal effect.

In the assay the test system is PA-1. The experiment in a line: Confirmatory qHTS for gynecologic anti-cancer compounds from libraries of approved drugs and bioactive compounds. Note: nearly all actives have a fitted effect of over 55% in size. As to conditions: gynecologic cancer cell panel viability, ATPlite luminescence, 48 h; series mostly up to 57.6 µM; activity change, negative = viability loss: at the top concentration. An outline of the steps: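 ATPlite luminescence read-out of cell viability; IC50 from 11-point 1:3 titrations, 57.5 uM to 0.977 nM, 48 h compound exposure at 37 C, 5% CO2. Cells seeded at 1,000/well 16 h before dosing.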
For orientation: In qHTS, concentration-response curves come from the screen itself.
Turning to `CC(C)Oc1ccc2c(=O)c(-c3ccccc3)coc2c1`, the Potency was 17.2 µM (active).
Same read-out and setting: as for `COc1ccc(OC)c(-c2nnc3ccc(-c4ccc(OC)c(O[C@@H]5CCOC5)c4)nn23)c1`, the figure is 5.44 µM (active).
With `Cc1nc(NC(=O)N2CCCC2C(N)=O)sc1-c1ccnc(C(C)(C)C(F)(F)F)c1` (configuration not stated), the Potency is 27.3 µM (active).
Turning to `O=C(c1ccc(/C=C/c2n[nH]c3ccccc23)cc1)N1CCNCC1`, the Potency was 6.11 µM (active).
Turning to `COc1ccccc1N1CCN(CC(O)COc2cccc3ccccc23)CC1` (configuration not stated), the “activity change, negative = viability loss” value is -27.1% (inactive).
For `COC(C(=O)N1Cc2[nH]nc(NC(=O)c3ccc(N4CCN(C)CC4)cc3)c2C1)c1ccccc1` (configuration not stated), the Potency is 7.69 µM (active).
Same read-out and setting: as for `N#CC1(c2cccc(C(=O)Nc3cc(Oc4ccc5nc(NC(=O)C6CC6)sc5n4)ccc3F)c2Cl)CC1`, the figure is 8.63 µM (active).
`CNc1nc(Nc2ccc(C(=O)N3CCOCC3)cc2OC)ncc1Cl`: the “activity change, negative = viability loss” value is 3.04% (inactive).
Consider `COc1cc(Nc2ncc3c(n2)-c2ccc(Cl)cc2C(c2c(F)cccc2OC)=NC3)ccc1C(=O)O`, for which the Potency is 0.193 µM (active).
Still for that read-out and setting: in the case of `CC(=O)NCC(=O)N1C2CCC1c1cc(Nc3ncc(C(F)(F)F)c(NC4CCC4)n3)ccc12` (configuration not stated) it was 0.685 µM (active); in that of `COc1ccc2c(c1)c(CC(=O)O)c(C)n2C(=O)c1ccc(Cl)cc1`, 27.3 µM (active).
Same read-out and setting: as for `Nc1ccc(C(=O)Nc2cccc(-c3nc(N4CCOCC4)c4oc5ncccc5c4n3)c2)cn1`, the figure is 12.2 µM (active).
On to `C[C@]12CCC(=O)C=C1[C@@H]1C[C@@H]1[C@H]1[C@@H]3[C@@H]4C[C@@H]4[C@@]4(CCC(=O)O4)[C@@]3(C)CC[C@@H]12`, for which the “activity change, negative = viability loss” value was -22.8% (inactive).
As to `CNc1nccc(-c2cccnc2Oc2cc(C(=O)Nc3cccc(C(F)(F)F)c3)ccc2C)n1`, the Potency was 17.2 µM (active).
Turning to `c1cc(N[C@@H]2CCNC2)nc(-c2cnc3ccc(-c4cn[nH]c4)cn23)c1`, the Potency was 1.72 µM (active).
Regarding `OCc1ccc(-c2ccc(-c3ccc(CO)s3)o2)s1`, the “activity change, negative = viability loss” value was -21.5% [at 19.5 µM] (inactive).
For `Cc1cnc(Nc2ccc(OCCN3CCCC3)cc2)nc1Nc1cccc(S(=O)(=O)NC(C)(C)C)c1`, the Potency is 4.32 µM (active).
The same measure, in the same setting: as for `CCc1c2c(nc3ccc(OC(=O)N4CCC(N5CCCCC5)CC4)cc13)-c1cc3c(c(=O)n1C2)COC(=O)[C@]3(O)CC`, the figure is 7.69 µM (active).
As for `CCCCN(CCCC)C(=O)CN1C[C@H](c2ccc3c(c2)OCO3)[C@@H](C(=O)O)[C@@H]1c1ccc(OC)cc1`, the “activity change, negative = viability loss” value was 3.06% (inactive).
As to `COc1cc2nccc(Oc3ccc(NC(=O)Nc4cc(C)on4)c(Cl)c3)c2cc1OC`, the Potency was 5.44 µM (active).
The same measure, in the same setting: in the case of `COc1cc(C(=O)N2CCC(N3CCN(C)CC3)CC2)ccc1Nc1ncc2c(n1)N(C)c1ccccc1C(=O)N2C` it was 9.68 µM (active).
On the same count and under the same terms, as for `Nc1nccc(Oc2ccc(NC(=O)c3c[nH]cc(-c4ccc(F)cc4)c3=O)cc2F)c1Cl`, the figure is 3.06 µM (active).
Consider `C1CCC(C(CC2CCCCN2)C2CCCCC2)CC1` (configuration not stated), for which the Potency was 27.3 µM (active).
In the case of `CCN(CC)CCOc1ccc(/C(=C(\Cl)c2ccccc2)c2ccccc2)cc1`, the Potency was 28.2 µM (active).
The same measure, in the same setting: in the case of `CC(C)Nc1cc(-c2c[nH]c(C(=O)N[C@H](CO)c3cccc(Cl)c3)c2)c(Cl)cn1` it was 6.11 µM (active).
On the same count and under the same terms, in the case of `Cc1cc(Nc2cc(N3CCN(C)CC3)nc(/C=C/c3ccccc3)n2)n[nH]1` it was 3.85 µM (active); in that of `O=C1NC(=O)C(c2cnc3ccccn23)=C1c1cn2c3c(cccc13)CN(C(=O)N1CCOCC1)CC2`, 10.9 µM (active).
